PubChem BioAssay (NCI)
This is part of a sample that, as a whole, favours compounds with a hit. Of some 79,000 tested, about 15% had one in any assay. No stated cut-off is given here; in the data, active means growth inhibition above about 70%; inactive means the rest.

Tests used:
[1] = NCI Yeast Anticancer Drug Screen. Data for the rad50 strain (AID 155);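 further: 0% = growth of vehicle-only cultures of the same strain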; settings: S. cerevisiae rad50 strain growth inhibition; at 50.0 µM; active compounds read high
Procedure, shortened: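 Readout: growth inhibition relative to vehicle-treated cultures. Compound exposure was carried out in a genetically defined yeast strain deficient in DNA damage repair.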

[2] = NCI Yeast Anticancer Drug Screen. Data for the mec2-1 strain (AID 157); settings: S. cerevisiae mec2-1 strain, at 50.0 µM, active compounds read high
Procedure, shortened: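 Cells of the genetically defined mec2-1 yeast strain are incubated with test compound. Inhibition of growth is calculated against vehicle-treated controls.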

[3] = NCI Yeast Anticancer Drug Screen. Data for the sgs1 mgt1 strain (AID 161);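 further: 0% = growth of cultures given vehicle only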; settings: S. cerevisiae sgs1 mgt1 strain, at 50.0 µM, active compounds read high
Procedure, shortened: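 Mutant yeast exposed to compound; growth scored against vehicle-only wells.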

[4] = NCI Yeast Anticancer Drug Screen. Data for the cln2 rad14 strain (AID 165);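 further: 0% = growth equal to vehicle treated cultures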; settings: S. cerevisiae cln2 rad14 strain, at 50.0 µM, active compounds read high
Procedure, shortened: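 The screen exposed genetically defined yeast (cln2 rad14) to test compounds and scored growth inhibition relative to vehicle-treated controls.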

[5] = NCI Yeast Anticancer Drug Screen. Data for the bub3 strain (AID 167); settings: S. cerevisiae bub3 mutant strain, at 50.0 µM, active compounds read high
Procedure, shortened: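 Readout: yeast growth inhibition, expressed relative to vehicle-only wells. The test organism is a mutant strain from a panel with lesions in DNA repair or checkpoint genes.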

[6] = NCI Yeast Anticancer Drug Screen. Data for the mlh1 rad18 strain (AID 175); settings: S. cerevisiae mlh1 rad18 strain growth inhibition; at 50.0 µM; active compounds read high
Procedure, shortened: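 Compound-treated yeast growth, normalised to vehicle controls. Strain bears defined DNA repair mutations.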

Measured: growth inhibition

CC(=O)Nc1ccc(NS(=O)(=O)c2ccc3nc(C)n(NS(=O)(=O)c4ccc(NC(C)=O)cc4)c(=O)c3c2)cc1
inactive: [1] 29.1% | [2] 38% | [3] 29.1% | [4] 15.4% | [5] 39.2% | [6] 15.3%

N#CC(C(=O)CCCC(=O)Nc1ccc(Cl)cc1Cl)c1ccccc1 (configuration not stated)
inactive: [1] -39% | [2] -13.6% | [3] -6.95% | [4] 13.2% | [5] -16% | [6] -28.1%

COc1ccc(-c2cc(O)cc(C)c2N)c(OC)c1OC
inactive: [1] 17.1% | [2] 14.6% | [3] 17.4% | [4] 7.9% | [5] -3.45% | [6] 17.4%

CC(=N\NS(=O)(=O)c1ccc(C)cc1)/C(C)=N/NS(=O)(=O)c1ccc(C)cc1
inactive: [1] 25.3% | [2] -1.9% | [3] 12.8% | [4] 0.85% | [5] 0.95% | [6] -8.3%

Cn1c(N)c(NC(=O)CC#N)c(=O)n(C)c1=O
inactive: [1] 20.9% | [2] 2.7% | [3] 27.3% | [4] 21% | [5] -9.85% | [6] 21.1%

COC1CC(NC(C)=O)C(OC(C)=O)C(C)O1 (configuration not stated)
inactive: [1] -1.5% | [2] -9.6% | [3] -5.65% | [4] -29.2% | [5] -7.55% | [6] -1.4%

COc1ccccc1NC(=O)OCc1ccco1
inactive: [1] 2.55% | [2] -6.9% | [3] 28.6% | [4] -65.2% | [5] 3.35% | [6] 6.85%

O=S(=O)(OCC(F)(F)F)c1ccccc1
inactive: [1] 16.4% | [2] 8.25% | [3] 14.7% | [4] -2.8% | [5] -8.8% | [6] -10.4%

COc1ccc(C(Cc2ccccc2Cl)N(CCO)CCO)cc1 (configuration not stated)
inactive: [1] -7% | [2] -5.3% | [3] -9.1% | [4] -19.2% | [5] 5.5% | [6] -5.2%

CC(=O)OC1c2ccccc2C(=O)C1(OC(C)=O)c1ccccc1 (configuration not stated)
inactive: [1] 0.7% | [2] 11.3% | [3] 12.7% | [4] 25.3% | [5] -10.9% | [6] 43.9%

CCN(CC)CC1(C)NN=C2C(n3cccc3)=CC=CN21 (configuration not stated)
inactive: [1] -3.7% | [2] 11.7% | [3] -3.4% | [4] -20.6% | [5] -4.2% | [6] -4.9%

O=C1c2ccccc2-c2nnsc21
inactive: [1] -20.7% | [2] -14.4% | [3] 2.3% | [4] -12.6% | [5] -6.2% | [6] 19.5%

CC(=O)OCCOC(C)=O
inactive: [1] 15.2% | [2] 4.35% | [3] -5.1% | [4] 19.9% | [5] 21.3% | [6] 1.45%

NC(C(=O)O)c1ccccc1 (configuration not stated)
inactive: [1] -0.85% | [2] -23.4% | [3] -3.85% | [4] -1.9% | [5] -10.7% | [6] -19.5%

CCN(CCNc1cc(OC)cc2cccnc12)CC(C)C
inactive: [1] 22.8% | [2] 9.65% | [3] 1.8% | [4] 13.8% | [5] 6.85% | [6] 17%

O=C(O)CCC1(c2ccccc2)CCCCC1
inactive: [1] 6.1% | [2] 13.9% | [3] 11.6% | [4] 10.2% | [5] 47.7% | [6] -0.9%

Cc1cc2c(cc1C)NC1=C(N2)OC(c2ccc(Cl)cc2)C1=O (configuration not stated)
inactive: [1] 19.9% | [2] 16.2% | [3] 44.6% | [4] 2% | [5] 21.1% | [6] 44.1%

O=C(O)c1c(Br)c(Br)c(Br)c(Br)c1C(=O)Nc1ccc(Br)cc1
inactive: [1] 2.25% | [2] -1.3% | [3] 5.8% | [4] -8.6% | [5] 2.75% | [6] 33.2%

COC(=O)c1cccc(C)c1C(=O)c1ccc(C)cc1C
inactive: [1] 9.65% | [2] 26.6% | [3] 53.1% | [4] -22.5% | [5] 57.8% | [6] 57.2%

O=C(CC(=O)Nc1ccccc1)N/N=C/c1cc(N=Nc2ccc(Br)cc2)ccc1O
inactive: [1] 16.4% | [2] 24.9% | [3] 53% | [4] 4.65% | [5] 0.2% | [6] 29%

CN(Cc1ccccc1)C(=O)Nc1ccc(F)c([N+](=O)[O-])c1
inactive: [1] 7.95% | [2] 28.6% | [3] 21.9% | [4] -4.2% | [5] 50.6% | [6] 16.2%

CC1CC(OC(=O)c2ccccc2)CCC1=O (configuration not stated)
inactive: [1] -5.6% | [2] -2.85% | [3] -7.65% | [4] 14.5% | [5] 15.6% | [6] -7.8%

ON=C(C(Cl)(Cl)Cl)C(Cl)(Cl)Cl
inactive: [1] -17.2% | [2] -26% | [3] -8.35% | [4] 4.9% | [5] -11.9% | [6] -29.8%

CC(=O)NC(CCCCN)C(=O)NCc1ccccc1 (configuration not stated)
inactive: [1] -1.95% | [2] -12% | [3] -12.1% | [4] 11.1% | [5] -19% | [6] -20.4%

CC(=O)NC(=O)CC(=O)c1ccccc1
inactive: [1] -2.2% | [2] -12.8% | [3] -13.4% | [4] 13.9% | [5] -4.7% | [6] -18.3%

Cc1noc(-c2ccccc2)c1N=Nc1ccccc1
inactive: [1] 11.6% | [2] 12.1% | [3] 28.1% | [4] -34.2% | [5] 45.1% | [6] 28.5%

O=S1(=O)CC(O)C(Br)C1 (configuration not stated)
inactive: [1] -6.7% | [2] 24.1% | [3] 10.1% | [4] 4.85% | [5] 2.35% | [6] -10.8%

N#Cc1ccc(Sc2ccccc2)cc1C#N
inactive: [1] 12.8% | [2] -8.7% | [3] 24.4% | [4] 10.2% | [5] 24.9% | [6] 0.6%

CC1=NC(=Cc2ccc(O)cc2)C(=O)N1n1c(-c2ccccc2)nc2ccccc2c1=O
inactive: [1] -4.7% | [2] -10.3% | [3] -5.35% | [4] 2.6% | [5] -10.8% | [6] 3.45%

CC(C)CCOC(=O)NC(Nc1ccc(F)cc1)(C(F)(F)F)C(F)(F)F
inactive: [1] -10.6% | [2] -15.9% | [3] -40.5% | [4] -13.3% | [5] -5.2% | [6] -25.9%

CCCNC(=S)N/N=C\C(C)=N\Nc1ccc(Cl)cc1
inactive: [1] 31.4% | [2] 16.2% | [3] 3.15% | [4] 36% | [5] 7.5% | [6] 17.2%

Cc1cccc(NC(=O)C(Cl)Cl)n1
inactive: [1] -2.3% | [2] -20.8% | [3] -24.4% | [4] -43.8% | [5] -1.95% | [6] -18.1%

Nc1c(Cl)ncnc1NCCc1ccccc1
inactive: [1] -3.35% | [2] -16.1% | [3] -15.4% | [4] -45.1% | [5] -11.8% | [6] -11.8%

Cc1nn(C(=O)c2ccncc2)c2c1C(c1cccc([N+](=O)[O-])c1)SC(N)=N2 (configuration not stated)
inactive: [1] -55.5% | [2] -45.6% | [3] -32.2% | [4] 2.1% | [5] -10.6% | [6] -28.2%

CCOC(=O)c1c(Br)c(-c2ccc([N+](=O)[O-])cc2)c(Br)n1C
inactive: [1] 11.4% | [2] -7.4% | [3] -0.15% | [4] -0.15% | [5] -2.1% | [6] -5.2%

Cn1c(=O)c(C(=O)NC(=O)OCc2ccccc2)cn(CCSCCOC(=O)NCCCCCCNC(=O)OCCSCCn2cc(C(=O)NC(=O)OCc3ccccc3)c(=O)n(C)c2=O)c1=O
inactive: [1] -3.1% | [2] -21.1% | [3] -6.35% | [4] -0.95% | [5] -5.15% | [6] -16.5%

COC(=O)c1cc(-c2ccccc2)c2c(=O)n(-c3ccccc3)[nH]c2n1
inactive: [1] 13.7% | [2] 7.35% | [3] 20.5% | [4] -10.3% | [5] -4.55% | [6] 4.85%

CC1=C/C(=N\O)C(C(O)(C(F)(F)F)C(F)(F)F)C(C)(C)C1 (configuration not stated)
inactive: [1] -37.7% | [2] -39% | [3] -17.4% | [4] -12.5% | [5] -7.35% | [6] 2.9%

c1ccc(SCc2ccc3c(c2)OCO3)cc1
inactive: [1] 27.4% | [2] 1.4% | [3] 18.2% | [4] 9.25% | [5] 18.8% | [6] 16.8%

CC(=O)OCC(OC(C)=O)C1OC(OCc2ccccc2)C(OC(C)=O)C(OC(C)=O)C1OC(C)=O (configuration not stated)
inactive: [1] -10.1% | [2] -4.2% | [3] -17.6% | [4] 44% | [5] -3% | [6] -5.85%

CCOC(=O)c1c(C)n2c3c(cccc13)CCC2
inactive: [1] 23.4% | [2] 16.9% | [3] 3.05% | [4] 61.6% | [5] 8.6% | [6] 12.8%

CCCCN=C1NC(N)=NC(C)(C)N1
inactive: [1] -0.1% | [2] -0.35% | [3] -0.75% | [4] -37.5% | [5] -13.3% | [6] -18.9%
